# Laboratory results reported in PubChem BioAssay (NCATS).
# Values joined by “and” are separate entries in the source; they are usually repeats but may differ in a detail not shown here. Identical values can stand only once. Records with an inconclusive call do not appear. Values without a mark were called inactive. Calls come from the whole dose curve.
# Biological target: Bile acid receptor (Homo sapiens) (UniProt Q96RI1)
# Experiment: qHTS assay for small molecule agonists of farnesoid X receptor signaling (AID 588527);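 note: series mostly up to about 77 µM; 0% = vehicle basal and 100% = reference agonist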
# Details: HEK293T FXR-UAS-bla, beta-lactamase ratio, 16 h; activation: stronger effect = higher value
# Procedure, shortened: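 Read-out: beta-lactamase reporter fluorescence with CCF4 substrate in GeneBLAzer FXR-UAS-bla HEK293T cells, after 16 h compound exposure at 37 C. Response scaled between DMSO basal (0%) and chenodeoxycholic acid at 100 uM (100%).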
# Bile acid receptor (Homo sapiens), sequence (Q96RI1 whole entry, looked up): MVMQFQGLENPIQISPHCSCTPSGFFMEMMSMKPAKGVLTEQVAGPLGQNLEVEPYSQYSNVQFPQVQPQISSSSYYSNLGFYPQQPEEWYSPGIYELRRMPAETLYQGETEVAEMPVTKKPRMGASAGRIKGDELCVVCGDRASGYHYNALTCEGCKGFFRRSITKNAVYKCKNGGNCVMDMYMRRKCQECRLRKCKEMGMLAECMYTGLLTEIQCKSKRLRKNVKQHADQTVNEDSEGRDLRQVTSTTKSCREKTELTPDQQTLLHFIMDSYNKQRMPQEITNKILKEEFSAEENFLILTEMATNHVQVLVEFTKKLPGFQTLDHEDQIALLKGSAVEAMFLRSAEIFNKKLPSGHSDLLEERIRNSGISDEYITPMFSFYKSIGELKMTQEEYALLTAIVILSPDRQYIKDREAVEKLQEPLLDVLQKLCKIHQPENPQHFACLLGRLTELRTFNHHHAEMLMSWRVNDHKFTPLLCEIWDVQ
row,Compound,activation
1,O=C(O)c1ccc2c(c1)C(=O)OC2=O,-5.89%
2,O=C=Nc1ccc(Cl)c(Cl)c1,2.96%
3,Cc1ccc(N=Nc2c(O)ccc3ccccc23)c([N+](=O)[O-])c1,-0.458%
4,CCC(C)(C)C,-0.224%
5,O=C(/C=C/c1ccc(O)c(O)c1)O[C@@H](C(=O)O)[C@@H](OC(=O)/C=C/c1ccc(O)c(O)c1)C(=O)O,-1.16%
6,Cc1ccc(CO)cc1,-3.46%
7,O=c1oc2cc(O)ccc2c2oc3cc(O)ccc3c12,8.73%
8,CCCCCCCC(=O)Oc1c(Br)cc(C#N)cc1Br,1.95%
9,N#Cc1ccccc1,-3.25%
10,C=CCCCCCC,-0.782%
11,COc1cccc(N)c1,2.13%
12,CCCCCCCCCCO,-3.92%
13,CC(C)(C)CC(C)(C)c1ccc(OCCO)cc1,2.48%
14,CC1CCC2CC1C2(C)C (centres undefined),3.3%
15,CO[Si](CCCNCCC[Si](OC)(OC)OC)(OC)OC,1.6%
16,O=C(O)C1(C(=O)Nc2ccc(Cl)cc2Cl)CC1,-11.8%
17,C=CCOC(=O)CCCCCCCC,-1.24%
18,CC(C)c1ccc(C(C)C)cc1,2.92%
19,Nc1ccc(S(=O)(=O)O)cc1,-1.98% and -2.03%
20,O=C(O)CCCCCCC(=O)O,1.16%

row,Compound,activation
1,O=C(O)c1c(Cl)cccc1Cl,2.87%
2,Oc1ccc(C(c2ccc(O)cc2)C(Cl)(Cl)Cl)cc1,0.126%
3,CCCCOC(=O)/C=C\C(=O)OCCCC,-3.9%
4,O=C(O)CN(CCO)CCN(CC(=O)O)CC(=O)O,-2.73%
5,NNS(=O)(=O)c1ccc(Oc2ccc(S(=O)(=O)NN)cc2)cc1,-0.0085%
6,CCCCCCCCCCCC[N+](C)(C)C,0.368%
7,OCC(CO)(CO)COCC(CO)(CO)CO,-6.39%
8,CCCCCCCCCC[N+](C)(C)Cc1ccccc1,3.15%
9,O=C(O)CN(CCCN(CC(=O)O)CC(=O)O)CC(=O)O,8.42%
10,CC(=O)O[C@@H]1CC(C)=C2[C@H]1[C@H](C)CC[C@H]2/C=C(\C)C(=O)O,0.825%
11,Oc1ccc(Nc2ccccc2)cc1,0.593%
12,O=C(O)c1ccc(Cl)cc1Cl,-2.47%
13,Cc1ccc(S(=O)(=O)NC2CCCCC2)cc1,0.615%
14,COc1ccc(C(=O)Nc2ccccc2)cc1[N+](=O)[O-],-2.07%
15,CCOCCOCCOCCO,2.46%
16,O=Cc1ccc(CO)o1,2.1%
17,CCC(C)Nc1ccc(NC(C)CC)cc1 (centres undefined),-2.74%
18,CCCCOC(=O)COc1ccc(Cl)cc1Cl,-5.91% and -0.513%
19,CC(=O)Nc1ccc(C(=O)CCl)cc1,2.69%
